The assay addresses Cytochrome P450 2D6 (Homo sapiens) (UniProt P10635). Nature of the assay: qHTS Assay for Inhibitors and Substrates of Cytochrome P450 2D6 (AID 891). Also: nearly all actives have a fitted effect of over 60% in size. Put shortly: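 Human CYP2D6 (5 nM) with 30 uM Luciferin-ME EGE (at Km) in 100 mM KPO4, compound preincubated 10 min, then NADPH regeneration system for 60 min at room temperature. Luciferin read by luminescence; normalized to 1.43 uM quinidine.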
A general note: qHTS replaces the single test concentration by a dilution series.

Each structure is given as a SMILES string. Records with an inconclusive call do not appear. Activity calls are given as the source filed them. Calls follow the shape of the dose curve; as a rule, active = well fitted inhibition curve with a large enough effect; inconclusive = small, poorly fitted or top-dose-only effect; inactive = no such curve, though single readings can be large or run the other way.
Potency is read from the fitted curve at half-maximal effect.

Cytochrome P450 2D6 (Homo sapiens), sequence (P10635 whole entry, looked up): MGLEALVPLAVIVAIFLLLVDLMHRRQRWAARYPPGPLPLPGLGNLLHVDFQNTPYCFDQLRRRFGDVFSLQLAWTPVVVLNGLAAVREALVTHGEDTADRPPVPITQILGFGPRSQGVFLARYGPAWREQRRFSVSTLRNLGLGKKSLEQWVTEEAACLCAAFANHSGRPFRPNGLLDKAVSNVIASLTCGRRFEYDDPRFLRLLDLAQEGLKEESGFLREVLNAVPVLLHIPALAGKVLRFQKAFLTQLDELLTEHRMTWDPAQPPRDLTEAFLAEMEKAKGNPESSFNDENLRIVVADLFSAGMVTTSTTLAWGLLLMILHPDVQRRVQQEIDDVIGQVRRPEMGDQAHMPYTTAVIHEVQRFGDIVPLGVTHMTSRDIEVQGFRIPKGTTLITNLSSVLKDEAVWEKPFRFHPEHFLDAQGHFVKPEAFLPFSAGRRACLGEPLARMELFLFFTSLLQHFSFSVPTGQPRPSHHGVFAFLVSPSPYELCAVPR

As to `CNc1cc(-c2ccccc2CN(C)C)ncn1`, the Potency is 631 nM (active).

As for `CNc1ccnc(-c2ccccc2OC)n1`, the Potency is 5010 nM (active).

With `CN1CCN(c2ncnc3ccc(-c4ccc5c(c4)OCO5)cc23)CC1`, the Potency is 251 nM (active).

For the compound `CN1CCN(c2ncncc2-c2ccc(C(=O)N(C)C)cc2)CC1`, the Potency was 251 nM (active).

`CNc1nc(-c2ccccc2CN(C)C)nc2ccccc12`: the Potency was 3980 nM (active).

Values taken from PubChem BioAssay (NCATS).
